Rows were chosen to be rich in hits. Some 7.6% of all compounds tested hit in one or more screens of this group.
M1 antag: antagonists of rat M1 muscarinic receptor. CHO-M1 cells, Fluo-4 calcium, ACh EC80 antagonist mode; stronger effect = lower value. B-score at 10 µM. 3.4% of 64,000 active;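 active means calcium fluorescence response, raw or row-and-column corrected B-score, differing from the plate sample mean either way at a set confidence level, mostly lower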
PLAP act: PLAP enzyme activators, biochemical, luminescence, HTS. Alkaline phosphatase, placental type (Homo sapiens), P05187. purified PLAP enzyme, luminescent substrate read-out; stronger effect = higher value. activation fold at 20 µM. 1.2% of 96,000 active; in the data active means activation fold above about 2
Target sequence (P05187 whole entry, looked up): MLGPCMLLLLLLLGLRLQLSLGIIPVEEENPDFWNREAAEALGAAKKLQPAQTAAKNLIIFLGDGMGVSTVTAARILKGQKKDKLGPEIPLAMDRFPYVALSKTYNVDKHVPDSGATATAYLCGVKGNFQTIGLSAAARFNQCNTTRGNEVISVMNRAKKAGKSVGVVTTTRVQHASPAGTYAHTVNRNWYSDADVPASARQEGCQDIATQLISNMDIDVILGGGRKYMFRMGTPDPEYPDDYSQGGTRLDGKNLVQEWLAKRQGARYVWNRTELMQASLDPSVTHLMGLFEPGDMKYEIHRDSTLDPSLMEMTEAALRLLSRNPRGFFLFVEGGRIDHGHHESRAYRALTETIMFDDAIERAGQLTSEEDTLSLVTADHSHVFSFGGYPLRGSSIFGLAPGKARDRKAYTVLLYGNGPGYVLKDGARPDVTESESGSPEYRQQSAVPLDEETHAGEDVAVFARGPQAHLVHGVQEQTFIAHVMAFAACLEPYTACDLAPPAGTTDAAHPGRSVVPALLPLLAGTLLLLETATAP
M1 ag: M1 muscarinic receptor agonists, primary screen, CHO-M1 cells, Fluo-4 calcium, agonist mode | 3% of 64,000 active | Fluo-4 calcium fluorescence; stronger effect = higher value | B-score at 10 µM;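 active means fluorescence rise, raw or as B-score row- and column-corrected plate score, outside the 99.7% band of its plate's samples, either direction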
Cav32 inh: Cav3.2 calcium influx blockers – cell-based, Fluo-4 calcium fluorescence, FDSS, MLSMR library, primary screen. Cav3.2-expressing cells; stronger effect = lower value. B-score at 10 µM. 4% of 100,000 active;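 active means single-dose well whose peak fluorescence ratio is a statistical outlier from its plate by either plate-standardised score or position-corrected B-score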
M1 antag conf: rat M1 muscarinic receptor antagonists, confirmation, CHO cells, Fluo-4 calcium, duplicate; calcium response (max-min fluorescence) at 10 µM; ACh EC80 antagonism; stronger effect = lower value; 43% of 1,700 active; shares compounds with M1 antag;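 active means calcium response below the same-plate mean of wells given acetylcholine alone at its 80%-effect dose, minus 3 SD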;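 further: raw fluorescence intensity difference in arbitrary instrument units and not normalized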
mGluR4 antag: human mGluR4 response to M1 antagonist hits, M1 allosteric modulator project, cell-based, antagonist mode, secondary assay 1. shares compounds with M1 antag. fluorescence response (max-min) at 10 µM. AID 678, 2007. 0.9% of 1,700 active. CHO-mGluR4 calcium flux, Fluo-4 fluorescence, glutamate EC80; stronger effect = lower value;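 active means fluorescence response below the plate's average for near-maximal glutamate wells, less 3 SD of those wells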;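 further: raw unnormalized fluorescence span taken in the window right after glutamate addition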
* hit, by the source's call; x = not tested or not shown.

SMILES	M1 antag	PLAP act	M1 ag	Cav32 inh	M1 antag conf	mGluR4 antag
CC(C)c1nc2oc3c(N4CCNCC4)ncnc3c2c2c1CCC2	-2.9*	x	-1	x	292*	243
CCc1nnc(NC(=O)CSc2nccn2-c2cc(C)cc(C)c2)s1	0.092	1.3	-0.93	-0.025	x	x
CC(NC(=O)Nc1nnc(C(F)(F)F)s1)(C(F)(F)F)C(F)(F)F	-1.3*	1	4.1	-7.7*	513*	290
CCc1ccc(S(=O)(=O)NCc2cn3cccc(C)c3n2)s1	0.34	1.7	-0.091	0.17	x	x
Cc1noc(C)c1COC(=O)c1ccc(S(=O)(=O)NCc2ccco2)cc1	-2.6*	1.6	-0.15	x	371*	194
Cc1nnc(SCC(=O)NCC2CCCCC2)n(N)c1=O	x	1	x	0.21	x	x
N#Cc1ccc(OCc2nnc(SCC(=O)c3ccccc3)n2-c2ccccc2)cc1	x	x	x	0.23	x	x
Cc1[nH]c2ccccc2c1SCC(=O)N1CCN(c2ccccc2)CC1	x	1	x	-3.2	x	x
O=c1cc(CSc2nnnn2-c2ccccc2)nc2nc[nH]n12	-2.1*	0.8	-0.062	-0.91	626	258
COc1ccc(N2CCN(CCNC(=O)c3c(C)cc(=O)oc3C)CC2)cc1	-4.6*	1.1	-0.59	0.29	354*	227
COc1ccc(Cl)cc1NC(=O)CC(C)=O	1.3	1.5	-0.55	0.44	x	x
c1ccc(-c2nc(N3CCNCC3)nc3ccccc23)cc1	x	1.4	x	0.6	x	x
O=C(CCN1C(=O)COc2ccccc21)NCc1cccs1	-0.012	0.8	0.12	0.38	x	x
CC(=O)Nc1ccc(S(=O)(=O)NC2(C(F)(F)F)NC(=O)N(C3CCCCC3)C2=O)cc1 (stereo not drawn)	x	1.6	x	1.4	x	x
O=C(N/N=C1/CCCc2ccccc21)C(c1ccccc1)c1ccccc1	x	1	x	-0.67	x	x
CCOc1ccc(CCNC(=O)CCCN2C(=O)c3ccccc3C2=O)cc1OCC	x	1.1	x	0.59	x	x
N#Cc1c(NCc2ccccc2)ccnc1NCc1cccnc1	-4.3*	0.8	-0.08	-0.044	441*	262
CN(CCNC(=O)CCNC(=O)Cn1ccc2ccccc2c1=O)Cc1ccccc1	1	1.3	-0.0035	1.5	x	x
COc1cccc(-c2csc(N3CCN(C(=S)Nc4ccccc4OC)CC3)n2)c1	x	1.1	x	-2.6	x	x
O=C(OCc1nnc(-c2ccccc2)o1)c1ccco1	-0.0037	1	-0.032	0.57	x	x
CCOCCCNC(=O)C(c1ccc(C)cc1)N(Cc1ccc2c(c1)OCO2)C(=O)c1cnccn1 (stereo not drawn)	0.22	1.6	0.46	-0.35	x	x
COc1ccc(-c2noc(CCC(=O)NCCN(C)Cc3ccccc3)n2)cc1	-0.74	1.6	0.13	0.81	x	x
COc1c(C)cc(Br)cc1C(=O)Nc1ccc(N2CCN(S(C)(=O)=O)CC2)cc1	-1.9*	0.9	0.34	-0.6	533	210
O=C(c1ccc(Br)o1)N1CCN(c2ccc3nnc(-c4ccccc4)n3n2)CC1	-6.4*	1.4	0.91	3.6*	264*	225
CCCOc1ccc2oc(=O)c3c(c2c1)CCCN3C(=O)CN(C)Cc1ccccc1	-6.5*	1.3	-0.22	-0.45	386*	265
SMILES	M1 antag	PLAP act	M1 ag	Cav32 inh	M1 antag conf	mGluR4 antag
N#C/C(=C\c1cc(Cl)cc(Cl)c1O)C(=O)NC1CCCCC1	x	1	x	-2.5	x	x
CCn1cc(C(=O)O)c(=O)c2cnc(N3CCN(C(=O)Nc4cccc5ccccc45)CC3)nc21	0.22	1	0.074	x	x	x
CSc1nc2ccccc2n1C(=O)NC1CCCCC1	-4.3*	1	-0.019	-0.19	581	200
CCCN(CCO)Cc1cccc(Cl)c1	-2.6*	0.9	-0.013	0.37	715	194
CS(=O)(=O)N(CC(=O)N1CCCCCC1)c1ccc(Br)cc1	0.024	1.3	-0.11	0.69	x	x
Cc1ccc(Nc2nc(N)nc(CN3CCN(Cc4ccc5c(c4)OCO5)CC3)n2)cc1	-3.5*	1.5	0.85	-2.4	524	211
O=C(CN1CCN(Cc2ccccc2)CC1)N1CCCc2c1c(=O)oc1ccc(O)cc21	-6.1*	1.1	-0.0002	x	334*	222
Cc1ccc(/C(O)=C2\C(=O)C(=O)N(CCCN(C)C)C2c2ccccn2)cc1 (stereo not drawn)	-0.78	x	0.014	x	x	x
CCOC(=O)N1CCN(S(=O)(=O)N(C)C)CC1	-0.065	0.8	0.67	x	x	x
CCOC(=O)N1CCN(C(=O)c2ccc3c(=O)n4c(nc3c2)CCCCC4)CC1	-5.3*	1.3	-0.088	0.053	300*	215
Cc1nc(NCc2ccco2)[nH]c(=O)c1CCC(C)C	-2.4*	0.9	0.95	x	619	289
Cc1sc2ncnc(SCC(=O)N3CCCC3=O)c2c1C	-4.3*	1.1	-1.4	0.48	651	262
O=C(CN1CCN(c2ccc(Cl)cc2)CC1)Nc1ccc(F)c(F)c1	0.032	1	0.26	-1.9	x	x
CCN(C1CCCCC1)S(=O)(=O)c1ccc(S(=O)(=O)N2CCN(CCC#N)CC2)cc1	-1.5*	1.4	0.046	-0.43	327*	206
CCOC(=O)c1cnc2c(C)cccc2c1NCc1ccco1	-8.3*	1.3	1.8	1.5	321*	249
O=C(OCCN1CCCCC1)c1cc2ccccc2o1	-2.4*	1.2	-0.73	0.43	465	238
c1cc2c(cc1C1CCCN1)OCCCO2 (stereo not drawn)	-3.7*	0.8	0.53	0.078	513*	239
COc1ccc(-c2nnnn2CCc2ccccc2)cc1	0.33	0.9	0.063	-0.13	x	x
O=C(Cn1nnc(-c2ccccc2)n1)OCc1ccccc1	-1	0.9	0.036	-0.035	x	x
Cc1ccc(N(C(=O)CNC(=O)c2ccco2)C(C(=O)NCC2CCCO2)c2ccccc2)cc1 (stereo not drawn)	1.2	1.6	-0.081	0.2	x	x
Cc1ccc2[nH]c3c(N4CCCCCC4)ncnc3c2c1	-2.7*	0.8	6.3	x	387*	178*
Cc1onc(-c2ccccc2Cl)c1C(=O)Nc1ccc(-c2nnc3n2CCCCC3)cc1	-2.3*	1.6	0.36	0.16	408*	216
OCC1CCCN(Cc2ccc(-c3ccccc3)cc2)C1 (stereo not drawn)	-2.9*	1.3	-0.29	1.6	392*	263
NS(=O)(=O)c1ccc2c(c1)C1C=CCC1C(C1CC=CCC1)N2 (stereo not drawn)	x	1	x	-3.2	x	x
COc1ccc(-c2csc(NC(C)c3nc4cc(C(=O)NCCCO)ccc4n3Cc3ccc(C)cc3)n2)cc1 (stereo not drawn)	x	x	x	-0.33	x	x

Assay outcomes as filed in PubChem.
